Consider 35 compounds from PubChem BioAssay.

Calls of active or inactive are those of the source. No stated cut-off is given here; in the data, active means fold change permeability below about 0.7 or above about 1.3; inactive means in between.

The assay is described as follows: modulators of brain endothelial barrier permeability, primary screen, cell-based, FITC-avidin fluorescence, HTS (AID 1963498). Further: test concentration not given here. To be noted: actives lie on both sides.
On to `Cc1cc([C@@H]2CCCN2C)on1`, for which the fold change permeability was 1.1 (inactive).

`CCCN1CCC[C@@H]2Cc3nc(N)ncc3C[C@H]21`: the fold change permeability is 1.1 (inactive).

As for `CC(C)NP(=O)(NC(C)C)OP(=O)(NC(C)C)NC(C)C`, the fold change permeability is 1.1 (inactive).

For `CC1=NN=C(c2ccc(N)cc2)c2cc3c(cc2C1)OCO3`, the fold change permeability was 1.1 (inactive).

Take `NC(CP(=O)(O)O)C(=O)O` (stereo not given): the fold change permeability was 1 (inactive).

In the case of `CN1C2CCC1CC(OC(c1ccccc1)c1ccccc1N)C2` (stereo not given), the fold change permeability was 1.1 (inactive).

With `N[C@@]1(C(=O)O)CC[C@@H](C(=O)O)C1`, the fold change permeability is 1 (inactive).

As to `c1ccc(C[N+]23CN4CN(CN(C4)C2)C3)cc1`, the fold change permeability is 0.7 (active).

Consider `O=C(CCCN1CCC2(CC1)C(=O)NCN2c1ccccc1)c1ccc(F)cc1`, for which the fold change permeability was 1 (inactive).

Turning to `O=C(O)[C@@H]1CCN1`, the fold change permeability is 1 (inactive).

Consider `NCCc1ccc(S(=O)(=O)F)cc1`, for which the fold change permeability is 1 (inactive).

Consider `CC(CCc1ccccc1)NC(C)C(O)c1ccc(O)cc1` (stereo not given), for which the fold change permeability was 0.8 (inactive).

In the case of `COC(=O)C1=CCCN(C)C1`, the fold change permeability is 1.2 (inactive).

With `N#Cc1ccc(N2CCN(C(=O)COc3ccc4[nH]cc(CCN)c4c3)CC2)cc1`, the fold change permeability is 1 (inactive).

As for `Clc1cnc(Oc2ccc(Oc3ncc(Cl)cc3Cl)cc2)c(Cl)c1`, the fold change permeability is 1.4 (active).

With `Cc1c2ccncc2c(C)c2c1[nH]c1ccccc12`, the fold change permeability is 1.2 (inactive).

Take `CN1C[C@H](CNC(=O)OCc2ccccc2)C[C@@H]2c3cccc4c3c(cn4C)C[C@H]21`: the fold change permeability was 1.4 (active).

`C[N+](C)(C)CCOC(=O)CBr`: the fold change permeability was 1 (inactive).

Regarding `NNC(=O)c1ccc(O)cc1`, the fold change permeability was 0.8 (inactive).

As to `COc1ccc(C(=O)N2CCCC2=O)cc1`, the fold change permeability was 1 (inactive).

Turning to `NC(=O)CN1CC(O)CC1=O` (stereo not given), the fold change permeability is 0.8 (inactive).

In the case of `O=c1[nH]oc2c1CCNC2`, the fold change permeability was 1.4 (active).

Turning to `Clc1ccc(C(c2ccc(Cl)cc2)n2cc[n+](CC(OCc3ccc(Cl)cc3Cl)c3ccc(Cl)cc3Cl)c2)cc1` (stereo not given), the fold change permeability was 1.3 (active).

As to `COc1ccccc1N1CCNCC1`, the fold change permeability was 0.9 (inactive).

Consider `CCCN(CCC)[C@@H]1CCc2cccc(O)c2C1`, for which the fold change permeability is 1.2 (inactive).

Turning to `CC(N)C(=O)OC(C)(C)Cc1ccc(Cl)cc1` (stereo not given), the fold change permeability was 1.1 (inactive).

For the compound `CN(c1nc2ccccc2s1)C1CCN(C[C@H](O)COc2ccc(F)c(F)c2)CC1`, the fold change permeability is 1.6 (active).

Consider `Cc1ncc(CNC(=O)N(CCCl)N=O)c(N)n1`, for which the fold change permeability was 0.9 (inactive).

Turning to `CCCC[N+]1(C)C2CC(OC(=O)[C@H](CO)c3ccccc3)CC1C1OC12` (stereo not given in full), the fold change permeability is 0.8 (inactive).

`CCOC(=O)c1ccc(-c2ccc(OC(=O)N(C)Cc3cccc(-c4ccncc4)c3)cc2)cc1`: the fold change permeability was 1.2 (inactive).

Regarding `CC(N)Cc1c[nH]c2ccc(O)cc12` (stereo not given), the fold change permeability was 0.8 (inactive).

In the case of `O=[N+]([O-])/C=C/c1ccc2c(c1)OCO2`, the fold change permeability was 1.4 (active).

Regarding `NCC(O)c1ccc(O)cc1` (stereo not given), the fold change permeability is 0.9 (inactive).

Consider `C=CCN1C[C@H](C)N([C@H](c2ccc(C(=O)N(CC)CC)cc2)c2cccc(OC)c2)C[C@H]1C`, for which the fold change permeability is 0.7 (active).

Take `C[N+]1(C)CCOC(O)(c2ccc(-c3ccc(C4(O)C[N+](C)(C)CCO4)cc3)cc2)C1` (stereo not given): the fold change permeability was 1.1 (inactive).
